Test results taken from PubChem BioAssay AID1159580 (chemical genetic matrix, 2015).
The whole screen tested about 5,500 compounds, of which about 2,000 (36%) were called active. Inconclusive results (about 18%) are left out. No stated cut-off is given here; in the data, active means normalized growth mostly below about 0.91 (no sharp cut-off); inconclusive means no clear call, values can overlap the other calls; inactive means mostly above about 0.92. The list shows a part of the results.

Experiment: chemical genetic growth profiling, strain panel (AID 1159580);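 further: tested at 20 µM; growth read once vehicle control cultures reached saturation at 30 °C; 1 = growth at the plate median or of vehicle wells; lower values mean less growth of the strain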
Conditions: S. cerevisiae deletion strains, growth OD

Measured: normalized growth

CCCCC/C=C\C/C=C\C/C=C\C/C=C\CCCC(=O)O
inactive: locus YAL013W, strain DEP1, active compounds read low 0.987 | locus YAL021C, strain ccr4, active compounds read low 0.986 | locus YAL030W, strain snc1, active compounds read low 0.978 | locus YBL061C, strain skt5, active compounds read low 0.962 | locus YBR009C, strain hhf1, active compounds read low 0.952 | locus YBR021W, strain FUR4, active compounds read low 0.95 | locus YBR023C, strain chs3, active compounds read low 0.963 | locus YBR171W, strain sec66, active compounds read low 0.979 | locus YBR229C, strain ROT2, active compounds read low 0.994 | locus YBR231C, strain swc5, active compounds read low 0.975 | locus YBR279W, strain paf1, active compounds read low 0.976 | locus YCL011C, strain gbp2, active compounds read low 0.971 | locus YCL016C, strain dcc1, active compounds read low 0.974 | locus YCL029C, strain bik1, active compounds read low 0.986 | locus YCL061C, strain MRC1, active compounds read low 0.975 | locus YCL069W, strain vba3, active compounds read low 0.969 | locus YCR088W, strain abp1, active compounds read low 0.975 | locus YDL005C, strain med2, active compounds read low 0.984 | locus YDL035C, strain GPR1, active compounds read low 0.953 | locus YDL040C, strain nat1, active compounds read low 0.97 | locus YDL074C, strain BRE1, active compounds read low 0.916 | locus YDL101C, strain DUN1, active compounds read low 0.989 | locus YDL134C, strain PPH21, active compounds read low 0.984 | locus YDL185W, strain tfp1, active compounds read low 0.974 | locus YDL192W, strain arf1, active compounds read low 0.965 | locus YDR001C, strain nth1, active compounds read low 0.972 | locus YDR069C, strain doa4, active compounds read low 0.993 | locus YDR101C, strain arx1, active compounds read low 0.968 | locus YDR150W, strain NUM1, active compounds read low 0.99 | locus YDR159W, strain sac3, active compounds read low 0.926 | locus YDR162C, strain NBP2, active compounds read low 0.967 | locus YDR195W, strain ref2 1.01 | locus YDR297W, strain sur2, active compounds read low 0.972 | locus YDR318W, strain mcm21, active compounds read low 0.957 | locus YDR334W, strain swr1, active compounds read low 0.969 | locus YDR335W, strain msn5, active compounds read low 0.971 | locus YDR388W, active compounds read low 0.979 | locus YDR502C, strain sam2, active compounds read low 0.977 | locus YEL003W, strain gim4, active compounds read low 0.975 | locus YEL037C, strain rad23, active compounds read low 0.974 | locus YEL061C, strain CIN8 (second series), active compounds read low 0.966 | locus YEL061C, strain CIN8, active compounds read low 0.982 | locus YER015W, strain faa2, active compounds read low 0.973 | locus YER016W, strain bim1, active compounds read low 0.978 | locus YER110C, active compounds read low 0.976 | locus YER111C, strain swi4, active compounds read low 0.963 | locus YER155C, strain BEM2, active compounds read low 0.984 | locus YER167W, strain BCK2, active compounds read low 0.945 | locus YFR010W, strain ubp6, active compounds read low 0.974 | locus YGL078C, strain dbp3, active compounds read low 0.951 | locus YGL086W, strain mad1, active compounds read low 0.976 | locus YGL167C, strain pmr1, active compounds read low 0.958 | locus YGL173C, strain kem1, active compounds read low 0.96 | locus YGL227W, strain vid30, active compounds read low 0.988 | locus YGL240W, strain doc1, active compounds read low 0.963 | locus YGL248W, strain PDE1, active compounds read low 0.985 | locus YGL253W, strain hxk2, active compounds read low 0.974 | locus YGR078C, strain PAC10, active compounds read low 0.945 | locus YGR135W, strain pre9, active compounds read low 0.971 | locus YGR229C, strain SMI1, active compounds read low 0.877 | locus YGR252W, strain gcn5, active compounds read low 1.01 | locus YHR013C, strain ard1, active compounds read low 0.855 | locus YHR027C, strain rpn1, active compounds read low 0.981 | locus YHR030C, strain SLT2, active compounds read low 0.97 | locus YHR079C, strain IRE1 (second series), active compounds read low 0.967 | locus YHR094C, strain hxt1, active compounds read low 0.947 | locus YHR129C, strain ARP1, active compounds read low 0.992 | locus YHR142W, strain chs7, active compounds read low 0.931 | locus YHR200W, strain rpn10, active compounds read low 0.987 | locus YIL066C, strain RNR3, active compounds read low 0.977 | locus YIL073C, strain SPO22, active compounds read low 0.862 | locus YIR030C, strain dcg1, active compounds read low 0.985 | locus YJL092W, strain hpr5, active compounds read low 0.978 | locus YJL095W, strain BCK1 (second series), active compounds read low 0.972 | locus YJL095W, strain BCK1, active compounds read low 0.92 | locus YJL115W, strain asf1, active compounds read low 0.97 | locus YJL129C, strain trk1, active compounds read low 0.929 | locus YJL134W, strain LCB3, active compounds read low 1.02 | locus YJL154C, strain vps35, active compounds read low 0.979 | locus YJL164C, strain tpk1, active compounds read low 0.97 | locus YJL166W, strain qcr8, active compounds read low 0.959 | locus YJL168C, strain set2, active compounds read low 0.986 | locus YJL187C, strain SWE1 (second series), active compounds read low 0.983 | locus YJL187C, strain SWE1, active compounds read low 0.978
active: locus YAL026C, strain drs2, active compounds read low 0.831 | locus YDR137W, strain rgp1, active compounds read low 0.846 | locus YDR392W, strain spt3, active compounds read low 0.474 | locus YER155C, strain BEM2 (second series), active compounds read low 0.746
